The list is not random: actives were taken first. Their share in the collection is about 19%.
RORg inh: inhibitors of mouse ROR gamma transcriptional activity | P51450 | Drosophila S2 Gal4-RORgamma UAS-luciferase reporter, 20 h | Potency, µM (top dose mostly 53.6 µM), for inactives: at the top dose activity change, negative = inhibition, usual class: inhibitors | actives 5.4% (n = 310,000) | AID 2551; note: nearly all actives have a fitted effect of over 60% in size
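In this cell-based reporter format, copper sulfate (700 uM final) drives Gal4–ROR gamma fusion expression from a metallothionein promoter in Drosophila Schneider cells; compounds preincubated 1 hr, reporter read after 20 hr at ambient temperature.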
DT40 TDP1 CPT: DT40-hTDP1 cell growth loss with CPT; chicken DT40 Tdp1-/-;hTDP1 cells + 20 nM CPT, ATP luminescence, 48 h; actives 12% (n = 420,000); Potency, µM (highest dose often 46.2 µM), inactives show top-dose activity change, negative = growth inhibition, hits mostly inhibitors; note: nearly all actives have a fitted effect of over 55% in size
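Cell growth measured by CellTiter-Glo luminescence after a minimum 48 h, 37 C compound exposure with 20 nM CPT in Tdp1-knockout DT40 cells stably expressing hTDP1, seeded 400/well; qHTS titration format.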
Gal4-VP16 FLuc: counter-screen for ROR gamma inhibitors: Gal4-VP16 reporter; AID 2546; actives 3.5% (n = 310,000); Potency, µM (top dose mostly 53.6 µM), inactives show at the top dose activity, negative = inhibition, hits mostly inhibitors; Drosophila S2 Gal4-VP16 UAS-luciferase, luminescence, 20 h;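 note: Gal4-VP16 expression switched on by copper sulfate through the metallothionein promoter; nearly all actives have a fitted effect of over 50% in size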
TDP1 block: inhibitors of human tyrosyl-DNA phosphodiesterase TDP1 | actives 0.28% (n = 350,000) | recombinant TDP1, AlphaScreen DNA substrate cleavage | Potency, µM (series often up to 130 µM), for inactives: at the highest dose activity change, negative = inhibition, actives largely listed as inhibitors | Q9NUW8; note: nearly all actives have a fitted effect of over 40% in size
Target sequence (Q9NUW8 whole entry, looked up): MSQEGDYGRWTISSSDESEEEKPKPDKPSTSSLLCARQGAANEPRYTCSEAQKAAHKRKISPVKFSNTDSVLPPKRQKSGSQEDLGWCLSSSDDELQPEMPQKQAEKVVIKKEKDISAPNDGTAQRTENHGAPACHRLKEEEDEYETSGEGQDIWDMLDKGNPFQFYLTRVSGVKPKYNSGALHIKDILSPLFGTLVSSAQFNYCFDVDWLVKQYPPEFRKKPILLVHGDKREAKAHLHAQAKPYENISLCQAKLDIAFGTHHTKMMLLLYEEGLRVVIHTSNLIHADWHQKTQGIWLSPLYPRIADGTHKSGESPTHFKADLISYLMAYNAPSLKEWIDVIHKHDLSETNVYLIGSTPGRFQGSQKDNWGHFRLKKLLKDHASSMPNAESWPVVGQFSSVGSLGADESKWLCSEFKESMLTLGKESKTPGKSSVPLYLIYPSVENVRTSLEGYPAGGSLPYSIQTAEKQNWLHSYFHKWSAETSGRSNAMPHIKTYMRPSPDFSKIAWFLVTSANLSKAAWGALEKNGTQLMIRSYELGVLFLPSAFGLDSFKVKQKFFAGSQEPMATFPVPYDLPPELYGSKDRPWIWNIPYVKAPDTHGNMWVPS
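E. coli-derived human Tdp1, 1 nM final. Cpd preinc 15 min RT; substrate 15 nM final, 5 min RT; AS bead mix 10 ug/ml final, 10 min RT. Signal loss = tyrosine-FITC cleavage. No-enzyme wells = max signal.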
DT40 TDP1 no CPT: qHTS for Inhibitors of human tyrosyl-DNA phosphodiesterase 1 (TDP1): qHTS in cells in absence of CPT; AID 686978, 2013; actives 15% (n = 420,000); DT40 Tdp1-/- hTDP1 cells, no CPT, ATP luminescence, 48 h; Potency, µM (series often up to 46.2 µM), for inactives: top-dose activity change, negative = growth inhibition, actives largely listed as inhibitors; note: nearly all actives have a fitted effect of over 55% in size
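Growth kinetics read by CellTiter-Glo luminescence after ≥48 hr at 37 °C. Cells: DT40 Tdp1-/- stably carrying human TDP1, 400 per well, compound exposure in the absence of CPT (DMSO vehicle).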
Active calls of the source: *; ? = inconclusive; . = no result given; ! = not active in a repeat; [ ] = another dose, or the depositor's remark. Calls come from the whole dose curve; as a rule, active = well fitted curve in the direction sought with a large enough effect; inconclusive = small, poorly fitted or top-dose-only effect, or another doubt; inactive = no such curve, though single readings can be large; an effect the other way counts as inactive or inconclusive. % is set by controls: 0 for no effect and ±100 for the full control effect; potency is the fitted concentration of half-maximal effect.

SMILES	RORg inh	DT40 TDP1 CPT	Gal4-VP16 FLuc	TDP1 block	DT40 TDP1 no CPT
Cc1ccc(/C=C2/C(=O)N(c3ccccc3)C(=S)N2C)o1	29%	?	?	3%	23µM*
COc1ccc(CC(=O)NC(CC(=O)O)c2cccc([N+](=O)[O-])c2)cc1 (stereo not given)	13%	2%	-10%	1%	-6%
COc1ccc(-c2csc(NC(=O)Cc3ccccc3)n2)cc1OC	5%	?	4%	6%	1.6µM*
Oc1ccc2ccccc2c1CNn1cnnc1	0%	-18%	0%	-3%	-1%
COc1cccc(CNc2sc3c(c2C(=O)Nc2ccc(OC)cc2OC)CCC3)c1	.	13µM*	.	7%	21µM*
CCOc1ccc(CCNC(=O)c2ccc(Cn3c(=O)c4cccn4c4cccnc43)cc2)cc1	.	13µM*	.	.	21µM*
COc1ccccc1C(=O)NC(=S)Nc1cccnc1Cl	10µM*	0%	?	3%	-29%
CSc1nnc2c3ccccc3n(Cc3ccccc3)c2n1	-37%	?	6%	4%	?
Cc1ccc(SCC2(O)CCN(C(=O)c3ccc(Cl)cc3)CC2)cc1	4%	?	-14%	0%	?
CCCCCc1nnc(NC(=O)Cc2cccs2)s1	-2%	-20%	20%	35µM*	-24%
CCCCC(O)(c1ccc(CC)cc1)C(CN1CCOCC1)c1ccccc1 (stereo not given)	38%	?	-30%	.	?
CCn1cc(C(=O)NCC2CCCO2)c(=O)c2cc(S(=O)(=O)N3CCC(C)CC3)ccc21 (stereo not given)	17%	?	1%	6%	?
COc1ccc(N(CC(=O)Nc2ccccc2OC)S(=O)(=O)c2ccccc2)cc1Cl	?	13µM*	4%	.	?
CCC(C)(C)C1CCc2[nH]nc(C(=O)NN)c2C1 (stereo not given)	-1%	-22%	-14%	7%	?
O=c1cc2oc3cc(O)c(O)cc3c(-c3ccccc3[N+](=O)[O-])c-2cc1O	-32%	21µM*	?	.	23µM*
CCN1C(=O)[C@@H]2[C@@H](c3ccc(-c4ccc5c(c4)OCO5)c(OC)c3)N3CCC[C@@]3(C(=O)OC)[C@@H]2C1=O	.	-10%	.	-5%	?
COc1ccc([N+](=O)[O-])cc1NC(=O)CSc1ccc2ccccc2c1	?	23µM*	?	5%	?
COCCNC(=O)C1(C)CCCN(C(=O)c2cccc(C(F)(F)F)c2)C1 (stereo not given)	.	-18%	.	.	-17%
CC(C)=CCC[C@H](C)C[C@@H]1Cc2[nH][nH]c(=O)c2[C@H](c2ccc(F)cc2)O1	.	?	.	.	21µM*
CCOC(=O)c1ccc(-n2c(-c3ccco3)nc3ccccc3c2=O)cc1	23%	12µM*	-7%	7%	18µM*
Fc1ccccc1CNC(=S)NC1CCCCC1	5µM*	-21%	7.9µM*	1%[56.1 µM]	-1%
CCn1c(SCC(=O)N/N=C/C=C/c2ccco2)nnc1-c1ccccc1	24%	5%	-4%	22µM*	-21%
CCN1C(=O)[C@@H]2[C@@H](c3ccc(-c4cccc(Cl)c4)c(OC)c3)N3CCCC[C@@]3(C(=O)OC)[C@@H]2C1=O	.	?	.	-2%	16µM*
Cc1ccc(Cn2ncc3c(N4CCN(C5CCCC5)CC4)ncnc32)cc1	12%	?	-3%	6%	-26%
O=c1cnc2cnc(Oc3cccc(Cl)c3)nc2n1CCc1ccccc1	-1%	?	4%	.	-15%
SMILES	RORg inh	DT40 TDP1 CPT	Gal4-VP16 FLuc	TDP1 block	DT40 TDP1 no CPT
Cn1c(SCC(=O)N/N=C/C=C/c2ccccc2[N+](=O)[O-])nc2ccccc21	-13%	-5%	?	3%	-48%
Cc1onc(-c2c(Cl)cccc2Cl)c1C(=O)NC1CCCCC1	18%	?	13%	.	9.2µM*
CCOC(=O)c1c(NC(=O)CSc2nncs2)sc(C)c1-c1ccccc1	-25%	?	0.45µM*	-3%	?
COc1ccc(CN2CCC(CNS(=O)(=O)c3cccc(C(F)(F)F)c3)CC2)cc1	-27%	?	-7%	10%	?
CCn1cnc2c1c(=O)n(CC(=O)NN)c(=O)n2Cc1ccccc1	2%	17%	-2%	.	-4%
COC(=O)c1cc(O)cc(OC)c1Oc1cc(C)cc(O)c1C(=O)O	0%	1.2µM*	7.1µM*	.	1µM*
COc1c(C)cc(Br)cc1C(=O)NC(=S)Nc1ccc(Cl)c(C(=O)O)c1	?	2%	16%	3%	11%
O=C1C2C3C=CC(C3)C2C(=O)N1c1ccccc1 (stereo not given)	22%	-7%	-7%	4%	-2%
Cc1cccc(N2CCN(c3nc4ccccc4n4cnnc34)CC2)c1C	-21%	26µM*	14%	2%	?
CC1(C)N=C(c2ccc(F)cc2)C(=O)N1CC(=O)Nc1ccccc1Cl	.	?	.	3%	16µM*
Cc1ccc(-c2nn(-c3ccccc3)cc2/C=N/n2c(-c3ccncc3)n[nH]c2=S)cc1	-9%	8%	-4%	.	?
O=S1(=O)CC(N2CCCC2)CN1Cc1cn(Cc2ccc(F)cc2)nn1 (stereo not given)	.	14%	.	.	-15%
O=C1c2ccc(-c3ccc(Cl)c(C(F)(F)F)c3)cc2S(=O)(=O)c2cccc(C(=O)N3CCN(c4ncc(Br)cn4)CC3)c21	.	-23%	.	4%	-13%
O=C1NC(Cc2ccccc2)c2nc3ccc(Cl)cc3c(=O)n2-c2cc3ccccc3cc21 (stereo not given)	.	?	.	.	7.3µM*
CCn1c(-c2csc(-c3ccccc3)n2)n[nH]c1=S	2.5µM*	-14%	6.3µM*	3%	-12%
Cc1ccc(-c2cn3c(n2)sc2cc(C(=O)NCCCN4CCCCCC4)ccc23)cc1	.	1.6µM*	.	-3%	1.6µM*
O=C(c1cc2nc(-c3ccco3)cc(C(F)(F)F)n2n1)N1CCN(c2ccc(F)cc2)CC1	?	?	3%	5%	?
COc1cc(OC)c(-c2nn3c(-c4cc(C)[nH]n4)nnc3s2)cc1OC	.	7.1µM*	.	1%	4.5µM*
COC(=O)c1ccccc1NC(=O)Nc1ncccc1C	8%	-5%	-8%	5%	1%

Screening results (PubChem)
